Consider 38 molecules from PubChem BioAssay AID493194 (Broad Institute, 2011).

Molecules are shown by their SMILES. Measured potencies and affinities stand elsewhere. Records with an inconclusive call do not appear. The source made the active and inactive calls.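 How the source made its calls: active means a valid curve of falling signal whose half-effect concentration is at most ten times the top tested dose; inconclusive means flat curve at 30 to 70% inhibition, or poor fit; inactive means signal rise, flat within 30%, or potency beyond limit.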

This experiment deals with Scavenger receptor class B member 1 (Mus musculus) (UniProt Q61009). Kind of experiment: inhibitors of SR-BI mediated HDL lipid uptake, dose response, ldlA[mSR-BI] cells, fluorescence, cherry pick (AID 493194).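 Further: CHO cells lacking LDL receptor and overexpressing mouse SR-BI; cellular uptake of fluorescently labeled HDL measured as cell fluorescence; 0% = median of neutral control wells and -100% = median of positive control wells.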 The conditions noted are these: CHO ldlA[mSR-BI] DiI-HDL uptake fluorescence, 3 h; series mostly up to 35 µM; activity change, negative = inhibition: at the top concentration.
Chain of Scavenger receptor class B member 1 (Mus musculus) (Q61009 whole entry, looked up): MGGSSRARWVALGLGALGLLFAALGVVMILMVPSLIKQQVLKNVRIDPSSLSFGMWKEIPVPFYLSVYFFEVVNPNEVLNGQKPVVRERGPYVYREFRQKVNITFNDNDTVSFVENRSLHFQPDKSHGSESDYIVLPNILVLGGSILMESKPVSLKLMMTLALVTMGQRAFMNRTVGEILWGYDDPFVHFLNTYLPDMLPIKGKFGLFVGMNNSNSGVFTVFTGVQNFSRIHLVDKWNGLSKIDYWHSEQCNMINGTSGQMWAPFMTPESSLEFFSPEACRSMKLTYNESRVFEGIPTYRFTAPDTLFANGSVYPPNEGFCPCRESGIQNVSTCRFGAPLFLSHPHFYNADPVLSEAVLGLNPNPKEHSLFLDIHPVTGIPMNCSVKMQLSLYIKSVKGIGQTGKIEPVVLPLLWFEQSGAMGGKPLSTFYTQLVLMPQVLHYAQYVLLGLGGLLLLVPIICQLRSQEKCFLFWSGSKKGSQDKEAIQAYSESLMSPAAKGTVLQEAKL
Take `N#Cc1ccccc1S(=O)(=O)N1CCN(C(=O)C2CC(=O)N(c3ccc4c(c3)OCCO4)C2)CC1` (stereo not drawn): the “activity change, negative = inhibition” value is -4.49% (inactive). In the case of `COC(=O)[C@@]1(Cc2ccc(F)cc2)[C@H]2c3cc(C(=O)N4CCCC4)n(CCCNc4ncc(C(F)(F)F)cc4Cl)c3C[C@H]2CN1C(=O)c1ccccc1`, the “activity change, negative = inhibition” value was 22.1% (inactive). With `O=C(c1ccc(S(=O)(=O)NCc2ccco2)cc1)N1CCN(Cc2ccc3c(c2)OCO3)CC1`, the “activity change, negative = inhibition” value was -9.81% (inactive). For the molecule `Cc1ccc2nc(-c3ccccc3)cc(C(=O)N3CCN(c4ccccc4O)CC3)c2c1`, the “activity change, negative = inhibition” value was -7.75% (inactive). As to `Cc1cc(C)cc(N(CCC#N)C(=O)COC(=O)CCc2c[nH]c3ccccc23)c1`, the “activity change, negative = inhibition” value is -32.9% (inactive).

As for `CCN(CC)C(=O)c1cccc(NC(=O)c2cc(C3CC3)nc3c2cnn3C(C)C)c1`, the “activity change, negative = inhibition” value was -26.8% (inactive). On to `CC(=O)c1ccc(-c2ccc(C(=O)Nc3nc(C)c(C(C)=O)s3)o2)cc1`, for which the “activity change, negative = inhibition” value was 2.09% (inactive). Turning to `O=C(OCc1ccccc1)N1CCC2CC1c1cc(-c3ccc(F)cc3)ccc12` (stereo not drawn), the “activity change, negative = inhibition” value was 0.578% (inactive).

As for `O=C(Nc1cccc(Cl)c1)Nc1sccc1-c1nc2ccccc2s1`, the “activity change, negative = inhibition” value was -30.2% (inactive).

In the case of `O=C(Nc1ncc(Cc2cccc(C(F)(F)F)c2)s1)c1ccc(-c2cccc([N+](=O)[O-])c2)o1`, the “activity change, negative = inhibition” value is -9.44% (inactive). As for `CC(=O)c1cc(C#N)c(SCc2ccccc2C#N)nc1C`, the “activity change, negative = inhibition” value was -9.44% (inactive).

Take `CCCC(=O)Nc1ccc(Cl)c(NC(=O)c2cccc(OC)c2)c1`: the “activity change, negative = inhibition” value is -4.6% (inactive).

With `Cc1cccc(N2CCN(C(=O)Cn3cccc3C(=O)c3ccccc3)CC2)c1C`, the “activity change, negative = inhibition” value is -20.2% (inactive). Take `Cc1cccc(Nc2ccccc2C(=O)OCC(=O)N(C)C2CCS(=O)(=O)C2)c1C` (stereo not drawn): the “activity change, negative = inhibition” value is -26.6% (inactive). The result for `Cc1cccc(NC(=O)C2(C)CC3c4ccccc4C2c2ccccc23)c1C` (stereo not drawn) reads 29.8% (inactive); that for `Cc1cc(C)cc(N2CN=C3SCC(=O)N3C2)c1`, -9.5% (inactive). In the case of `CN(Cc1ccccc1N1CCCC1)C(=O)c1cc2cc(Cl)ccc2o1`, the “activity change, negative = inhibition” value is -17% (inactive). In the case of `CN(Cc1ccc(OC(F)F)cc1)C(=O)c1ccccc1Sc1ccccc1C#N` it was 38.7% (inactive); in that of `COc1ccc(-c2nnc(SCC(=O)Nc3ncc(C(F)(F)F)cc3Cl)n2CC(C)C)cc1`, -12.1% (inactive); in that of `O=C(c1ccc(S(=O)(=O)NCc2ccco2)cc1)N1CCN(Cc2ccccc2)CC1`, -36.1% (inactive).

In the case of `CC(=O)c1cccc(NC(=O)c2ccc3c(c2)CCN3S(=O)(=O)c2ccccc2)c1`, the “activity change, negative = inhibition” value was -0.128% (inactive). In the case of `COc1cccc2c1cc1c(=O)n(CC(=O)N3CCN(c4cccc(C)c4C)CC3)nc(C)n12` it was 26.3% (inactive).

Take `CC(=O)NCCC1CCN(C(=O)c2cc(COc3ccc(C)nc3)on2)CC1`: the “activity change, negative = inhibition” value is 7.7% (inactive). On to `O=C(NC1CC2CCCC(C1)N2C(=O)N1CCCCC1)C1CCCCC1` (stereo not drawn), for which the “activity change, negative = inhibition” value was 17.6% (inactive).

With `CCCCCCC(=O)Nc1nc(C)c(-c2csc(Nc3ccc(Cl)cc3)n2)s1`, the “activity change, negative = inhibition” value is 8.24% (inactive). In the case of `COc1cc([N+](=O)[O-])ccc1NC(=O)NCC1CCN(Cc2ccc(Cl)cc2)CC1`, the “activity change, negative = inhibition” value is -13% (inactive). As for `COC(=O)c1c(C)[nH]c(C(=O)C(C)OC(=O)C2CC(=O)N(c3ccc(C)cc3)C2)c1C` (stereo not drawn), the “activity change, negative = inhibition” value was -23.5% (inactive). `CCC(C)c1ccccc1N1CC(C(=O)N2CCN(S(=O)(=O)c3cccc([N+](=O)[O-])c3)CC2)CC1=O` (stereo not drawn): the “activity change, negative = inhibition” value is 36.4% (inactive).

Consider `COCCN(Cc1cn(C)nc1-c1ccc(Oc2ccccc2)cc1)C(C)C`, for which the “activity change, negative = inhibition” value was 4.72% (inactive). With `CCC(=O)Nc1ccccc1-c1nnn(CC(=O)N2c3ccccc3CC2C)n1` (stereo not drawn), the “activity change, negative = inhibition” value was 3.68% (inactive).

Regarding `CCOC(=O)CSc1c(-c2ccc(Cl)cc2)[nH]c2ccccc12`, the “activity change, negative = inhibition” value was 7.74% (inactive). In the case of `CC(=O)Oc1ccc(C(=O)Cc2ccc3ccccc3n2)c(O)c1C` it was -1.92% (inactive); in that of `CCOC(=O)c1c(C)n(-c2ccc(C)cc2)c2c(CC(C)=O)c(Br)c(OC)c(O)c12`, 1.79% (inactive). Regarding `CCCn1c(=O)[nH]c(=O)c2c1nc(-c1ccc(OC(F)(F)C(F)C(F)(F)F)cc1)n2CCOC` (stereo not drawn), the “activity change, negative = inhibition” value is -12% (inactive).

Take `CCCOC1CCCN(C(=O)c2cc(COc3cncc(Cl)c3)on2)C1` (stereo not drawn): the “activity change, negative = inhibition” value is 27.2% (inactive). On to `CCC1CCCCN1C(=O)CSc1nnc(-c2ccco2)o1` (stereo not drawn), for which the “activity change, negative = inhibition” value was 43.3% (inactive). Turning to `Cc1cccc(N2CCN(C(=O)COc3ccc4c(C)cc(=O)oc4c3C)CC2)c1C`, the “activity change, negative = inhibition” value is 34.3% (inactive). For the molecule `CCOc1ccccc1COC(=O)c1cccc(-n2cnnn2)c1`, the “activity change, negative = inhibition” value is -9.83% (inactive).
